Here are results for six compounds from PubChem BioAssay (NCATS).

The nature of assay [1]: Primary qHTS for Huh7 cytotoxicity: counterscreen for inhibitors of MERS-S pseudotyped particle cell entry (AID 1479147). Particulars: outcome: dose series up to 57.1 µM unless noted. (In qHTS, concentration-response curves come from the screen itself.)
The nature of assay [2]: Primary qHTS for inhibitors of MERS-S pseudo-typed particle cell entry (AID 1479149). For activity change, negative = inhibition: % is set by controls: 0 for no effect and ±100 for the full control effect. Note: nearly all actives have a fitted effect of over 60% in size. Conditions: outcome: dose series up to 57.1 µM unless noted.
The nature of assay [3]: Primary qHTS for Vero E6 cytotoxicity: counterscreen for inhibitors of SARS-S pseudo-typed particle cell entry (AID 1479150). Conditions: outcome: dose series up to 57.1 µM unless noted.
Assay [4] is described as follows: Cytotoxicity counterscreen for inhibitors of SARS-CoV-2 cell entry (AID 1645845). Note: nearly all actives have a fitted effect of over 50% in size. Particulars: outcome: dose series up to 57.1 µM unless noted. Put shortly:
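48 h compound treatment (after 1 h preincubation), HEK293-ACE2 cells, 37 C/5% CO2; ATP luminescence endpoint; normalized to cell wells and media blanks.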

A short description of assay [5]: Primary qHTS to identify inhibitors of SARS-CoV-2 cell entry (AID 1645846). Note: nearly all actives have a fitted effect of over 45% in size. Particulars: SARS-CoV-2 pseudovirus cell entry assay, luminescence; activity change, negative = inhibition: at 57.1 µM (top of the series) unless noted. The method in brief:
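Entry measured by luciferase signal 48 h after adding SARS-CoV-2-S pseudotyped MLV particles to HEK293-ACE2 cells preincubated 1 h with compounds. Normalisation: bald particles and spike particles.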

Results filed as inconclusive are left out. Calls of active or inactive are those of the source. Calls come from the whole dose curve.

As for `CCCOc1cc(N)ccc1C(=O)OCCN(CC)CC`, the Potency entry in assay [1], in assay [2], in assay [3] and in assay [4] was “inactive” throughout. Further, in assay [5], the activity change, negative = inhibition is -10.9%.

Regarding `NC(=O)[C@@H]1C[C@]2(NC(=O)NC2=O)c2cc(F)ccc2O1`, the Potency entry in assay [1], in assay [2], in assay [3] and in assay [4] was “inactive” throughout. In addition, in assay [5], the activity change, negative = inhibition is -14.3%.

`C/C(=C(/CCO)SSCC1CCCO1)N(C=O)Cc1cnc(C)nc1N` (stereo not given): the Potency result in assay [1], in assay [2], in assay [3] and in assay [4] was “inactive” throughout. Besides, the activity change, negative = inhibition in assay [5] is -21.7%.

With `COc1ccc(-c2c(Cl)ncn2-c2ccc(S(N)(=O)=O)cc2)cc1F`, the Potency entry in assay [1], in assay [2], in assay [3] and in assay [4] was “inactive” in each case. Moreover, in assay [5], the activity change, negative = inhibition was -27%.

Take `CCCC(=O)Nc1c(I)cc(I)c(CC(CC)C(=O)O)c1I` (stereo not given): the Potency result in assay [1], in assay [2], in assay [3] and in assay [4] was “inactive” each time. Besides, the activity change, negative = inhibition in assay [5] was -27.1%.

As for `COC(=O)[C@H]1[C@H]2C[C@@H]3c4[nH]c5cc(OC)ccc5c4CCN3C[C@H]2C[C@@H](OC(=O)/C=C/c2cc(OC)c(OC)c(OC)c2)[C@@H]1OC`, the Potency entry in assay [1], in assay [2], in assay [3] and in assay [4] was “inactive” in each case. In assay [5], the activity change, negative = inhibition is -22.2% [at 19 µM].
